Measurements from PubChem BioAssay (NCATS).
Inconclusive results are not listed. Activity calls are given as the source filed them. The call rests on the fitted dose curve; in most records, active means well fitted cell-killing curve with a large enough effect; inconclusive means small, poorly fitted or top-dose-only effect, or effect the other way; inactive means flat fitted curve, though single readings scatter.

Tests used:
Assay in all cases: Primary qHTS to identify gynecologic anti-cancer compounds using libraries of approved drugs and bioactive compounds (AID 1345084); further: nearly all actives have a fitted effect of over 55% in size
C33A = details: Gynecologic cancer cell panel viability, ATPlite luminescence, 48 h; series mostly up to 57.5 µM
How it was run: (§1)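 Cytotoxicity screen measuring ATP content by luciferase luminescence. Each compound is applied at five concentrations for 48 h at 37 C with 5% CO2.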

CASKI = details: Gynecologic cancer cell panel viability, ATPlite luminescence, 48 h; series mostly up to 57.5 µM
How it was run: as §1

Es-2 = details: Gynecologic cancer cell panel viability, ATPlite luminescence, 48 h; series mostly up to 57.5 µM
How it was run: as §1

HeLa = details: Gynecologic cancer cell panel viability, ATPlite luminescence, 48 h; series mostly up to 57.5 µM
How it was run: as §1

Hek293T = details: Gynecologic cancer cell panel viability, ATPlite luminescence, 48 h, control line for the selectivity index; series mostly up to 57.5 µM
How it was run: as §1

JEG-3 = details: Gynecologic cancer cell panel viability, ATPlite luminescence, 48 h; series mostly up to 57.5 µM
How it was run: as §1

Tov112D = details: Gynecologic cancer cell panel viability, ATPlite luminescence, 48 h; series mostly up to 57.5 µM
How it was run: as §1

OV90 = details: Gynecologic cancer cell panel viability, ATPlite luminescence, 48 h; series mostly up to 57.5 µM
How it was run: as §1

PA-1 = details: Gynecologic cancer cell panel viability, ATPlite luminescence, 48 h; series mostly up to 57.5 µM
How it was run: as §1

SKOV3 = details: Gynecologic cancer cell panel viability, ATPlite luminescence, 48 h; series mostly up to 57.5 µM
How it was run: as §1

Tov-21-G = details: Gynecologic cancer cell panel viability, ATPlite luminescence, 48 h; series mostly up to 57.5 µM
How it was run: as §1

Measured: Potency
Potency means the concentration at half of the fitted maximal effect.

NC(=O)c1cnc(N[C@@H]2CCCC[C@H]2N)nc1Nc1cccc(-n2nccn2)c1
not listed: OV90 | PA-1 | SKOV3 | Tov-21-G
inactive: all other assays above

Cn1sc(=O)n(Cc2ccccc2)c1=O
not listed: Hek293T | JEG-3 | Tov-21-G
inactive: all other assays above

CC(NC(=O)Cc1cc(F)cc(F)c1)C(=O)NC1C(=O)N(C)c2ccccc2-c2ccccc21 (centres undefined)
not listed: PA-1 | SKOV3
inactive: all other assays above

COc1ccc(CCCN2CCC(COC(c3ccccc3)c3ccccc3)CC2)cc1
not listed: SKOV3 | Tov-21-G
inactive: all other assays above

CC(C)(C[C@@](O)(Cc1cc2ccncc2[nH]1)C(F)(F)F)c1cc(F)ccc1O
not listed: Hek293T | SKOV3
inactive: all other assays above

C[C@@H](N[C@H]1CCCC[C@@H]1NC(=O)c1ccc(Cl)cc1)c1cccc2ccccc12
active: SKOV3 31.6 µM
not listed: JEG-3 | Tov112D
inactive: all other assays above

COc1ccc(C(=O)O[C@H]2C=COC=C3C=C4C(=O)N(C)C(=S)C(=O)N4[C@@H]32)cc1Oc1cc(C=O)ccc1O
not listed: PA-1 | Tov-21-G
inactive: all other assays above

C[C@H](Oc1cc(-c2cnn(C3CCNCC3)c2)cnc1N)c1c(Cl)ccc(F)c1Cl
not listed: OV90 | PA-1 | SKOV3 | Tov-21-G
inactive: all other assays above

C=C(C)C1CC(O)C(C)C12CC(O)C1(C)OC1C2O (centres undefined)
active: C33A 11.2 µM | CASKI 12.6 µM | Es-2 8.91 µM | HeLa 14.1 µM | JEG-3 28.2 µM | OV90 7.08 µM | PA-1 8.91 µM | SKOV3 7.94 µM

COc1ccc2cc3c(NC(=O)c4ccco4)nn(C)c3nc2c1
not listed: OV90 | SKOV3
inactive: all other assays above

C=C1C(=O)OC2CC(C)C(CCC(C)O)=CCC12 (centres undefined)
not listed: JEG-3 | SKOV3
inactive: all other assays above

C=C1C(=O)O[C@@H]2C[C@@]3(C)CCCC(=C)[C@]3(O)C[C@H]12
not listed: Hek293T | PA-1 | Tov-21-G
inactive: all other assays above

COC(CCc1ccc(O)cc1)CC(=O)CCc1ccc(O)cc1 (centres undefined)
not listed: JEG-3
inactive: all other assays above

COc1ccc(NC(=O)c2ccc(-c3ccc(-c4nnc(C)o4)cc3C)cc2)cc1N1CCN(C)CC1
not listed: PA-1
inactive: all other assays above

CC(C)CCCCC(=O)N[C@@H](CO)C(=O)N[C@@H](CC(C)C)C(=O)[C@@]1(CO)CO1
not listed: PA-1 | Tov-21-G
inactive: all other assays above

CCCCCCCCC(=O)N[C@H](CN1CCCC1)[C@H](O)c1ccc2c(c1)OCCO2
not listed: Hek293T | OV90 | SKOV3
inactive: all other assays above

COc1cc2c(cc1OC)CN(C(=O)/C=C/c1c(-c3ccccc3)n(C)c3ncccc13)CC2
not listed: Hek293T | SKOV3 | Tov-21-G
inactive: all other assays above

Nc1nc2c(c(N3CC[C@@H](N)C3)n1)CCCc1ccccc1-2
active: SKOV3 28.2 µM
not listed: Hek293T | OV90
inactive: all other assays above

Cc1ccc(NC(=O)N2CCN(c3nc(N)nc4sc(-c5cccnc5)nc34)CC2)cc1
not listed: PA-1 | SKOV3
inactive: all other assays above

Cc1cn(CCN2CCN(c3ccccc3-c3cc(C#N)cc(C(=O)NCCCN4CCCC4)c3)CC2)c2ccccc12
not listed: OV90
inactive: all other assays above
